Bioassay records as filed in PubChem BioAssay.
KB-V1 cytotox: qHTS assay for MDR1-selective chemotherapeutics: Primary screen using the drug-selected MDR subline cells KB-V1. Potency, µM (series often up to 46.1 µM), most hits filed as cytotoxic. 400,000 compounds, 3.4% hits. KB-V1 MDR cells viability, CellTiter-Glo, 72 h. AID 1347076, 2019; also: nearly all actives have a fitted effect of over 60% in size
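Compound-treated KB-V1 multidrug-resistant cells, 72 h, 37 degrees C; viability by CellTiter-Glo. Fitted qHTS curves give the values.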
KB-3-1 cytotox: qHTS assay for MDR1-selective chemotherapeutics: Primary screen using the parental adenocarcinoma cell KB-3-1 | KB-3-1 viability, CellTiter-Glo ATP luminescence, 72 h | Potency, µM (top dose mostly 46.1 µM), hits mostly cytotoxic | 400,000 compounds, 1.4% hits | AID 1347075, 2019; also: nearly all actives have a fitted effect of over 60% in size
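Using CellTiter-Glo luminescence, growth of non-resistant KB-3-1 adenocarcinoma cells is assessed 72 h after pin-tool compound addition at 37 °C. Normalized responses across the concentration series yield fitted curves.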
D3 antag: qHTS of D3 Dopamine Receptor Antagonist: qHTS. AID 652054, 2013. D3R cells, DiscoveRx beta-arrestin luminescence, antagonist mode; active compounds read low. D(3) dopamine receptor (Homo sapiens), P35462. 360,000 compounds, 2.5% hits. max response, negative = inhibition, %; in the data active = max response below about -50%; inconclusive = no clear call, values can overlap the other calls
Target sequence (P35462 whole entry, looked up): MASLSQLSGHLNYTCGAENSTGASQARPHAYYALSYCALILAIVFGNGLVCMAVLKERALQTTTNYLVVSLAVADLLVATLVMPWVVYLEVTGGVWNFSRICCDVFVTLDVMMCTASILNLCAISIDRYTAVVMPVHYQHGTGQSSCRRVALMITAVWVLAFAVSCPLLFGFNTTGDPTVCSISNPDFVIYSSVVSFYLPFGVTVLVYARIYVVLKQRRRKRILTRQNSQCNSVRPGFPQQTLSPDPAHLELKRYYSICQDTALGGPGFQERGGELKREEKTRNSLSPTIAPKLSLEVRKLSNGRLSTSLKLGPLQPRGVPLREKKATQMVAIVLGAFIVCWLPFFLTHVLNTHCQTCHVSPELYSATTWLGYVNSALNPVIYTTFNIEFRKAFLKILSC
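Cells expressing the human receptor were seeded at 1500 cells/well, incubated overnight at 37 degrees C in 5% CO2, then exposed to library compounds with dopamine controls for 90 minutes at 37 degrees C before luminescent detection.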
DRD3 agonist: qHTS of D3 Dopamine Receptor Agonist: qHTS. D(3) dopamine receptor (Homo sapiens), P35462. D3R DiscoveRx beta-arrestin cells, luminescence, 90 min. max activation, %. 410,000 compounds, 0.58% hits; in the data active = max activation above about 30%
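Agonist mode: compounds and dopamine controls were applied to plated cells for 90 min at 37 degrees C after an overnight attachment at 1500 cells/well. Luminescent read-out followed 30 - 60 minutes at room temperature with DiscoveRx detection reagent.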
SW480 rereplic: A quantitative high throughput screen for small molecules that induce DNA re-replication in SW480 colon adenocarcinoma cells; SW480 DNA re-replication, Hoechst DNA content imaging, 48 h; Potency, µM (highest dose often 46.1 µM), usual class: activators; 340,000 compounds, 1.8% hits; AID 624297, 2012; also: nearly all actives have a fitted effect of over 55% in size
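Per well, 250 cells were exposed to pinned compound for 48 hr. Nuclear DNA was visualised with Hoechst (40 min, 37 C) and total object intensity recorded by fluorescence scanning.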
MCF10A rereplic: A quantitative high throughput screen for small molecules that induce DNA re-replication in MCF 10a normal breast cells | Potency, µM (titrated, usually from 46.1 µM), hits mostly activators | MCF 10A DNA re-replication, Hoechst nuclear intensity, 48 h | 350,000 compounds, 2.9% hits; also: nearly all actives have a fitted effect of over 50% in size
Large screens that a line does not name were inactive. Most compounds without a hit are left out; they make up all but 8.9% or so of the library. Unless noted, calls follow the shape of the dose curve; as a rule, active = well fitted curve in the direction sought with a large enough effect; inconclusive = small, poorly fitted or top-dose-only effect, or another doubt; inactive = no such curve, though single readings can be large; an effect the other way counts as inactive or inconclusive.

N#Cc1cc(C#N)c(N2CCN(c3cccc(Cl)n3)CC2)nc1N	KB-V1 cytotox 18µM, MCF10A rereplic 3.3µM
Cc1nn(Cc2ccc(Cl)c(Cl)c2)c(C)c1NC(=O)c1cc(-c2ccco2)on1	KB-V1 cytotox 5.2µM, KB-3-1 cytotox inconclusive, SW480 rereplic inconclusive, MCF10A rereplic inconclusive
CCC(=O)N1CCc2cc(S(=O)(=O)NC(C(=O)NCCc3cccc(C)c3)C(C)C)ccc21 (centres undefined)	none (no result: D3 antag, SW480 rereplic, MCF10A rereplic)
C[C@@H]1[C@H](c2ccccc2)OCCS(=O)(=O)N1Cc1ccc(F)cc1	KB-V1 cytotox inconclusive (no result: D3 antag, DRD3 agonist, SW480 rereplic, MCF10A rereplic)
COc1ccccc1N1CCN(C(=O)c2c(-c3ccccc3Cl)noc2C)CC1	KB-V1 cytotox inconclusive, KB-3-1 cytotox 21µM, SW480 rereplic inconclusive
O=C(COc1ccc(Cl)cc1)N/N=C/CCc1ccccc1	D3 antag -60
CN1CCN(C(c2ccc(F)cc2)c2ccc3cccnc3c2O)CC1 (centres undefined)	none
COc1ccc(-c2cc([C@H]3[C@H]4C=CC[C@@H](C)[C@@H]4C(=O)N3Cc3ccccc3)ccc2F)cc1OC	KB-V1 cytotox inconclusive, KB-3-1 cytotox 16µM, MCF10A rereplic inconclusive
COC(=O)C1CCN(C2CN(Cc3ccc(C)cc3)S(=O)(=O)C2)CC1 (centres undefined)	none (no result: SW480 rereplic, MCF10A rereplic)
CC1CCN(C(=O)c2ccc(NC3=C(Cl)C(=O)N(Cc4ccccc4)C3=O)cc2)CC1	KB-3-1 cytotox inconclusive, D3 antag -53, SW480 rereplic inconclusive, MCF10A rereplic 23µM
C=CCc1c(C)nc(-c2ccccc2)nc1N/N=C/c1ccccc1	MCF10A rereplic inconclusive
O=C(CCn1c(=O)c2cccn2c2cccnc21)NCc1ccccc1Br	none (no result: KB-V1 cytotox, KB-3-1 cytotox, D3 antag, SW480 rereplic, MCF10A rereplic)
Cc1ccc([C@H]2C(C(=O)O)=CC[C@@H](c3ccc(C(C)C)cc3)N2S(=O)(=O)c2ccc(C)cc2)cc1	D3 antag -64
CCCC(C(=O)NC1CCCC1)N(C(=O)Cn1nnc(-c2ccc(C)o2)n1)c1ccccc1F (centres undefined)	KB-3-1 cytotox inconclusive
CCOc1ccc2nc(N/C(N)=N/C(=S)Nc3cccc(C)c3)nc(C)c2c1	KB-V1 cytotox 23µM
CCc1ccc(OCC(=O)Nc2ccc3c(c2)c2ccccc2n3CC)cc1	none (no result: D3 antag, SW480 rereplic, MCF10A rereplic)
COc1ccc(C[C@H]2CN3C(=NC[C@@H]3Cc3ccc(O)cc3)N2C[C@H](C)NC(=O)c2ccc(C)c(Br)c2)cc1	KB-3-1 cytotox inconclusive, D3 antag -81
O=C(Nc1ccc(N2CCCCC2)c(C(=O)O)c1)c1ccco1	D3 antag inconclusive
Cc1cccc(-c2nc(CSCC(=O)N3CCN(c4ccccc4)CC3)c(C)o2)c1	none (no result: D3 antag, SW480 rereplic, MCF10A rereplic)
COc1cccc(CNC(=O)c2nc(Cn3nc(C)c(Br)c3C)no2)c1	none (no result: D3 antag, SW480 rereplic, MCF10A rereplic)
COc1ccc(O)c(/C=N/NC(=O)c2c(C)nnn2-c2nonc2N)c1	SW480 rereplic 7.3µM
C=C(C)CNC(=S)NNC(=O)c1ccco1	SW480 rereplic 1.8µM, MCF10A rereplic 16µM
Cc1cc(-c2ccccc2)nc(N/N=C/c2ccc([N+](=O)[O-])cc2)n1	KB-V1 cytotox 23µM
CCc1ccc(-c2cc(C)no2)cc1S(=O)(=O)N1CCN(c2cccc(C)c2C)CC1	KB-V1 cytotox inconclusive, KB-3-1 cytotox inconclusive, MCF10A rereplic inconclusive
Cc1cnc(C(=O)Nc2nc(-c3ccccc3)cs2)cn1	KB-V1 cytotox 23µM, D3 antag inconclusive
N#CC1(C#N)CC(C=O)=C(N)C1(C#N)CC(=O)C12CC3CC(CC(C3)C1)C2 (centres undefined)	SW480 rereplic inconclusive, MCF10A rereplic 18µM
Oc1ccccc1N1CCN(CC(O)COCc2ccccc2Cl)CC1 (centres undefined)	D3 antag -53
Cn1c(SCC(=O)Nc2nccs2)nnc1C1CC1	KB-V1 cytotox inconclusive
C=C(C)c1cccc(C(C)(C)NC(=O)Nc2ccc(C(C)=O)cc2)c1	KB-V1 cytotox 18µM, SW480 rereplic inconclusive, MCF10A rereplic inconclusive
COc1ccc(CN(C(=S)Nc2ccccc2)C2CC(=O)N(c3ccccc3)C2=O)cc1 (centres undefined)	KB-V1 cytotox 4.6µM, MCF10A rereplic inconclusive
CCc1ccc(NCc2cccn2-c2nnc(N3CCCCCC3)s2)cc1	none (no result: KB-V1 cytotox, KB-3-1 cytotox, D3 antag, SW480 rereplic, MCF10A rereplic)
CC1(C(=O)NCc2ccccc2Br)CCN1Cc1ccc(-c2ccccn2)cc1 (centres undefined)	KB-V1 cytotox 13µM, KB-3-1 cytotox inconclusive (no result: SW480 rereplic, MCF10A rereplic)
CCOc1ccccc1OCC(=O)Nc1ccc2[nH]c(=O)[nH]c2c1	KB-V1 cytotox 16µM, KB-3-1 cytotox 8.2µM
COc1ccc(C)cc1NCc1cccc(OC)c1OC	KB-V1 cytotox inconclusive
Cc1cc(C)nc(Nc2ccc(O)cc2)n1	none
Cc1ccc(NC(=O)c2sc3nc(-c4ccc(F)cc4)cn3c2C)c(C)c1	none (no result: KB-V1 cytotox, KB-3-1 cytotox, D3 antag, SW480 rereplic, MCF10A rereplic)
CCOCC(O)COc1ccc(NC(=O)CC[S+](C)C)cc1 (centres undefined)	none (no result: KB-V1 cytotox, KB-3-1 cytotox, D3 antag)
Cc1[nH]n(-c2ccccc2)c(=O)c1C=Nc1cccc2cccnc12	KB-V1 cytotox 18.4µM, KB-3-1 cytotox inconclusive, D3 antag -86.8, SW480 rereplic inconclusive
Cc1ccc2c(c1)N(C(=O)N1CCC(C(=O)NCc3cccs3)CC1)CC(C)O2 (centres undefined)	none (no result: D3 antag, SW480 rereplic, MCF10A rereplic)
CC1CN(c2ccc(Cl)cc2)c2nc3c(c(=O)n(CC(=O)O)c(=O)n3C)n2C1 (centres undefined)	KB-V1 cytotox inconclusive (no result: D3 antag, SW480 rereplic, MCF10A rereplic)
CCOc1cc(-c2cc(-c3ccc(N)cc3)nc(N)c2C#N)ccc1O	KB-V1 cytotox inconclusive, KB-3-1 cytotox inconclusive, SW480 rereplic inconclusive, MCF10A rereplic 12µM
Cc1ccccc1NC(=O)Cn1c(=O)oc2cc(Br)ccc21	none (no result: KB-V1 cytotox, KB-3-1 cytotox, D3 antag, SW480 rereplic, MCF10A rereplic)
